Here are results for one molecule from PubChem BioAssay AID743088 (The Scripps Research Institute Molecular Screening Center, 2013).

A number with no mark means an inactive call.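 Rule for the calls: active = binding inhibited by at least 50%, or stimulated by at least 50%, shown as inhibition of -50% or lower; inactive = the rest.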

The test deals with Potassium Channel KATP. Kind of test: off-target binding across receptor panel, profiling panel, selectivity assay for AVPR1a antagonist project, biochemical, Panlabs HitProfilingScreen (AID 743088). To be noted: Panlabs radioligand binding panel, 30 targets, at 10 µM, hits give high values.

As to `O=C(C1CCN(c2ccc(Cl)cn2)CC1)N(CC1CC1)c1ccc(Cl)cc1`, the inhibition of binding was 19%.
